These results are taken from PubChem BioAssay (Tox21).

Several values for one entry are separate records, joined by “and”; a condition that tells them apart may be missing. Equal entries are not always repeated. A structure can be active in one record and inactive in another. Activity calls are given as the source filed them. Unless noted, the call rests on the fitted dose curve; in most records, active means well fitted curve in the direction sought with a large enough effect in the repeat runs; inconclusive means weak or mixed curves; inactive means no such curve, though single readings can be large; an effect the other way counts as inactive or inconclusive.

Assay [1] can be described thus: qHTS assay to identify small molecule antagonists of the thyroid receptor (TR) signaling pathway - cell viability counter screen (AID 743064). Further: nearly all actives have a fitted effect of over 50% in size. Further: potency means the concentration at half of the fitted maximal effect. In short, it runs like this:
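Same-well viability check: GH3.TRE-Luc cells stimulated with 1 nM T3 alongside test compound for 23.5 h, followed by CellTiter-Fluor fluorescence.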
For orientation: In qHTS, concentration-response curves come from the screen itself.

Assay [2] is described as follows: qHTS assay to identify small molecule antagonists of the thyroid receptor (TR) signaling pathway (AID 743065). Further: nearly all actives have a fitted effect of over 55% in size. Further: potency means the concentration at half of the fitted maximal effect. In short, it runs like this: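 GH3.TRE-Luc rat pituitary cells (two TREs driving luciferase) were dosed with compound, then stimulated with 1 nM T3 (final) for 23.5 h at 37 C. ONE-Glo luminescence was the read-out, with CellTiter-Fluor fluorescence as the cytotoxicity counter-screen.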

For assay [3], the system named is thyroid hormone receptor (rat, GH3 cells). In words: qHTS assay to identify small molecule agonists of the thyroid receptor (TR) signaling pathway (AID 743066; calls by dose curve).
Assay [4] in a line: qHTS assay to identify small molecule antagonists of the estrogen receptor alpha (ER-alpha) signaling pathway - cell viability counter screen (AID 743074; calls by dose curve;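 further: HEK293 cells carrying ER-alpha-UAS-bla reporter stimulated with 17beta-estradiol; nearly all actives have a fitted effect of over 45% in size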; further: potency means the concentration at half of the fitted maximal effect).
The nature of assay [5]: qHTS assay to identify small molecule antagonists of the estrogen receptor alpha (ER-alpha) signaling pathway using the BG1 cell line - cell viability counter screen (AID 743081).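 Further: compound given together with 17beta-estradiol as the ER stimulus; nearly all actives have a fitted effect of over 45% in size.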 Further: potency means the concentration at half of the fitted maximal effect.
Assay [6] has as its target Aromatase (Homo sapiens) (UniProt P11511). The assay is described as follows: qHTS assay to identify aromatase inhibitors (AID 743083). Further: nearly all actives have a fitted effect of over 55% in size. Further: potency means the concentration at half of the fitted maximal effect.
Assay [7] is described as follows: qHTS assay to identify aromatase inhibitors - cell viability counter screen (AID 743084).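 Further: cells stimulated with testosterone during compound exposure; nearly all actives have a fitted effect of over 55% in size.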 Further: potency means the concentration at half of the fitted maximal effect.
The target in assay [8] is Aryl hydrocarbon receptor (Homo sapiens) (UniProt P35869). In words: qHTS assay to identify small molecule that activate the aryl hydrocarbon receptor (AhR) signaling pathway (AID 743085). Further: nearly all actives have a fitted effect of over 15% in size. Further: potency means the concentration at half of the fitted maximal effect.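 On activation: HG2L7.5c1 human HepG2 liver cells with stably integrated DRE-driven firefly reporter.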 In short, it runs like this: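 Reporter assay in engineered HepG2 line HG2L7.5c1, whose plasmid carries twenty dioxin responsive elements upstream of firefly luciferase. Treatment lasted 24 h at 37C; ONE-Glo luminescence gauged induction.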
Chain of Aryl hydrocarbon receptor (Homo sapiens) (P35869 whole entry, looked up): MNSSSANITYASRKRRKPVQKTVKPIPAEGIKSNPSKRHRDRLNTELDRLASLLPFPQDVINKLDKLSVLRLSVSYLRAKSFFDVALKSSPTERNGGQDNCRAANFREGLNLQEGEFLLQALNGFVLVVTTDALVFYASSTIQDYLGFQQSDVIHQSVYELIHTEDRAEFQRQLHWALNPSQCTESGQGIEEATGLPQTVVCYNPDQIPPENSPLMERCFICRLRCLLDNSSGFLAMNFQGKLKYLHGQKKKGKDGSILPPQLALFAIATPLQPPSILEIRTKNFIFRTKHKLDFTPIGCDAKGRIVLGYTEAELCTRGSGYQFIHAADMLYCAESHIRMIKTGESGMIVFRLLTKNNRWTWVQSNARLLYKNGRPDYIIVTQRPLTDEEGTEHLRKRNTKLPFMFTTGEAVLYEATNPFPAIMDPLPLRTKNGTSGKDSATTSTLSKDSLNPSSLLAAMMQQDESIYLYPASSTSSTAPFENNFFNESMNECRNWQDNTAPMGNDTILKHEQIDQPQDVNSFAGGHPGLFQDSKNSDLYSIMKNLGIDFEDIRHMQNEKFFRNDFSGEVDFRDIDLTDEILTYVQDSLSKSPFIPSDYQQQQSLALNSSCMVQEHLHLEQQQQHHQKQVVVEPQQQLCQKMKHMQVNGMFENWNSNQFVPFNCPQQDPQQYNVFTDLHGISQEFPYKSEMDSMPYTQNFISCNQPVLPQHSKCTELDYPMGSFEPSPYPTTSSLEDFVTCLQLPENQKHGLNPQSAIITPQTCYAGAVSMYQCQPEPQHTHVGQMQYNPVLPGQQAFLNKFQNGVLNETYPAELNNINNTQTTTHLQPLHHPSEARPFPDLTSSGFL

A short description of assay [9]: qHTS assay to identify small molecule that activate the aryl hydrocarbon receptor (AhR) signaling pathway - cell viability counter screen (AID 743086). Further: nearly all actives have a fitted effect of over 45% in size. Further: potency means the concentration at half of the fitted maximal effect. In a few lines:
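HepG2-AhR-luc (HG2L7.5c1) cells, 4000/well, treated 24 h at 37 C with compound; viability measured as CellTiter-Fluor fluorescence after 30 min in the same wells as the luciferase read.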

In assay [10] the target is Peroxisome proliferator-activated receptor gamma (Homo sapiens) (UniProt P37231). The assay is described as follows: qHTS assay to identify small molecule agonists of the peroxisome proliferator-activated receptor gamma (PPARg) signaling pathway (AID 743094; active means well fitted activation curve with a large enough effect in the signal ratio in the repeat runs, not every such curve was filed as active; inconclusive means weak or mixed curves, or effect the other way; inactive means no such curve, though single readings can be large or run the other way; the % refers to the signal ratio). In short, it runs like this: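 Fluorescence-based beta-lactamase readout in HEK293H PPARg UAS-bla cells after 17 h compound exposure (37C) and 1 h B/G FRET substrate incubation at room temperature.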
Chain of Peroxisome proliferator-activated receptor gamma (Homo sapiens) (P37231 whole entry, looked up): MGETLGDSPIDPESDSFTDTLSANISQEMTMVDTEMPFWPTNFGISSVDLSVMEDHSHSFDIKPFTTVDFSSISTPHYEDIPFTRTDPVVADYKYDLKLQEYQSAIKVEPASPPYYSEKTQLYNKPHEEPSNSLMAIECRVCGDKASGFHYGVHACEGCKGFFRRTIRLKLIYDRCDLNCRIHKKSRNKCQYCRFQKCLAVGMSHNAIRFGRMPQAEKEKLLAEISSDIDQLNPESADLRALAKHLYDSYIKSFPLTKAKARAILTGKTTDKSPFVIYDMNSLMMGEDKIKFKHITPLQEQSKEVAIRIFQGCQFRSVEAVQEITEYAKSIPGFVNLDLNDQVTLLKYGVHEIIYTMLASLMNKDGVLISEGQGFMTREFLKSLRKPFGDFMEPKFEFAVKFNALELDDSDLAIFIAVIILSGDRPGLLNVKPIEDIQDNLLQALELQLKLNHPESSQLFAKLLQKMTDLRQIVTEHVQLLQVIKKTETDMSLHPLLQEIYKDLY

For assay [11] the target is unchanged. The assay is described as follows: qHTS assay to identify small molecule antagonists of the peroxisome proliferator-activated receptor gamma (PPARg) signaling pathway (AID 743191; calls by dose curve; further: nearly all actives have a fitted effect of over 30% in size; further: potency means the concentration at half of the fitted maximal effect). In short, it runs like this: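 GeneBLAzer PPARg UAS-bla HEK293H cells, 5 h post-plating, exposed to compounds 17 h at 37C. LiveBLAzer B/G FRET substrate added for 1 h at room temperature; beta-lactamase reporter read by fluorescence intensity.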

Assay [12] is described as follows: qHTS assay to identify small molecule antagonists of the peroxisome proliferator-activated receptor gamma (PPARg) signaling pathway - cell viability counter screen (AID 743194). Further: nearly all actives have a fitted effect of over 55% in size. Further: potency means the concentration at half of the fitted maximal effect. The settings on record: Potency: co-treated with 50 nM rosiglitazone unless noted. In a few lines:
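Cytotoxicity counter screen in PPARg-bla HEK293H cells, same wells as reporter assay. Compounds plus 50 nM rosiglitazone (final) for 17 h at 37 C, then viability read by CellTiter-Glo luminescence.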

The nature of assay [13]: qHTS assay for small molecule activators of the heat shock response signaling pathway - cell viability counter screen (AID 743209). Further: nearly all actives have a fitted effect of over 50% in size. Further: potency means the concentration at half of the fitted maximal effect. In a few lines: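 To flag cytotoxic compounds, HSE-bla HeLa cells plated at 1500 cells/well were dosed for 5 h at 37 C, followed by the reporter FRET read and then CellTiter-Glo, with luminescence recorded 30 min after reagent addition.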
Assay [14] is described as follows: qHTS assay for small molecule agonists of the antioxidant response element (ARE) signaling pathway (AID 743202; active means well fitted activation curve with a large enough effect in the signal ratio in the repeat runs, not every such curve was filed as active; inconclusive means weak or mixed curves, or effect the other way; inactive means no such curve, though single readings can be large or run the other way; the % refers to the signal ratio). In a few lines:
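HepG2 ARE-bla reporter line, 2,000 cells/well; 5 h preincubation 37 C/5% CO2; compound (DMSO) 16 h 37 C; B/G FRET substrate 2 h RT; fluorescence intensity.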

Assay [15] is described as follows: qHTS assay for small molecule agonists of the antioxidant response element (ARE) signaling pathway - cell viability counter screen (AID 743203; calls by dose curve; further: nearly all actives have a fitted effect of over 55% in size; further: potency means the concentration at half of the fitted maximal effect). In a few lines:
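Parallel cytotoxicity read-out for the ARE-bla screen: HepG2 reporter cells, 16 hrs with compounds, then CellTiter-Glo luminescence.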

Assay [16] can be described thus: qHTS assay for small molecule activators of the heat shock response signaling pathway (AID 743210; active means well fitted activation curve with a large enough effect in the signal ratio in the repeat runs, with a control signal flat, not every such curve was filed as active; inconclusive means weak or mixed curves; the % refers to the signal ratio;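 further: HeLa cells with beta-lactamase reporter driven by heat shock elements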). In short, it runs like this:
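Beta-lactamase reporter read-out: FRET substrate fluorescence after 2.5 h at RT, following 5 h compound treatment at 37 C of HeLa cells carrying HSE-driven bla reporter; quantitative HTS format.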

Assay [17] addresses Estrogen receptor (Homo sapiens) (UniProt P03372). The assay is described as follows: qHTS assay to identify small molecule antagonists of the estrogen receptor alpha (ER-alpha) signaling pathway (AID 743069; active means well fitted curve in the direction sought with a large enough effect in the signal ratio in the repeat runs, not every such curve was filed as active; inconclusive means weak or mixed curves, or effect the other way; inactive means no such curve, though single readings can be large or run the other way; the % refers to the signal ratio; further: potency means the concentration at half of the fitted maximal effect). In short, it runs like this:
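Beta-lactamase FRET fluorescence is read after 2 hr at room temperature with LiveBLAzer B/G substrate. Before that, ER-alpha-bla HEK293 cells sit 4 hr after plating, then receive compound plus 17beta-estradiol and incubate 18 hr at 37C.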

For assay [18] the target is unchanged. The assay is described as follows: qHTS assay to identify small molecule agonists of the estrogen receptor alpha (ER-alpha) signaling pathway (AID 743075; calls by dose curve;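 further: HEK293 GripTite cells with ER-alpha and UAS-driven beta-lactamase reporter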).
Assay [19] can be described thus: qHTS assay to identify small molecule antagonists of the estrogen receptor alpha (ER-alpha) signaling pathway using the BG1 cell line (AID 743080; calls by dose curve;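 further: BG1 cells stimulated with 17beta-estradiol alongside compound; nearly all actives have a fitted effect of over 25% in size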). In a few lines:
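Quantitative HTS on the Tox21 10K library: BG1 cells with endogenous ER-alpha and ERE-luciferase reporter, 17beta-estradiol stimulation, 21.5 h compound exposure, luminescence endpoint with parallel fluorescence cytotoxicity counter-read.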

Assay [20] addresses Estrogen receptor (Homo sapiens) (UniProt P03372). In words: qHTS assay to identify small molecule agonists of the estrogen receptor alpha (ER-alpha) signaling pathway using the BG1 cell line (AID 743079). Further: nearly all actives have a fitted effect of over 20% in size. Further: potency means the concentration at half of the fitted maximal effect. The settings on record: BG1Luc4E2 cells, ERE-luciferase agonist, 22 h; activation: at 70.3 µM (top of the series).

Chain of Estrogen receptor (Homo sapiens) (P03372 whole entry, looked up): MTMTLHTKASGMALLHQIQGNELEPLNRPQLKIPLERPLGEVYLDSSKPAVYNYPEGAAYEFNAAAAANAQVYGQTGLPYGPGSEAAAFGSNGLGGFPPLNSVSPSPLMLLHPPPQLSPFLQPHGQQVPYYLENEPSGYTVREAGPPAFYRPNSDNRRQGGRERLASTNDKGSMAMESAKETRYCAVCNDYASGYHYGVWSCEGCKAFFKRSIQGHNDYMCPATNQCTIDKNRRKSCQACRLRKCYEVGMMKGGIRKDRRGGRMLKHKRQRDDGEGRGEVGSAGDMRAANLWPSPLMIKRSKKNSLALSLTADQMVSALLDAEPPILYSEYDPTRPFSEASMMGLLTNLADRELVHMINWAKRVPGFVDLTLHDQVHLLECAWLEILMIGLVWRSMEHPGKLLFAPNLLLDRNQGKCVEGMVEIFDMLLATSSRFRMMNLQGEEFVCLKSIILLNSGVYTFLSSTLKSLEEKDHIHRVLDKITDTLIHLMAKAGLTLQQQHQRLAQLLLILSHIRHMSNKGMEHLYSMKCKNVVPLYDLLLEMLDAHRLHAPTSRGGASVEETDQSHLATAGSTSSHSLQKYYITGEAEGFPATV
Chain of Aromatase (Homo sapiens) (P11511 whole entry, looked up): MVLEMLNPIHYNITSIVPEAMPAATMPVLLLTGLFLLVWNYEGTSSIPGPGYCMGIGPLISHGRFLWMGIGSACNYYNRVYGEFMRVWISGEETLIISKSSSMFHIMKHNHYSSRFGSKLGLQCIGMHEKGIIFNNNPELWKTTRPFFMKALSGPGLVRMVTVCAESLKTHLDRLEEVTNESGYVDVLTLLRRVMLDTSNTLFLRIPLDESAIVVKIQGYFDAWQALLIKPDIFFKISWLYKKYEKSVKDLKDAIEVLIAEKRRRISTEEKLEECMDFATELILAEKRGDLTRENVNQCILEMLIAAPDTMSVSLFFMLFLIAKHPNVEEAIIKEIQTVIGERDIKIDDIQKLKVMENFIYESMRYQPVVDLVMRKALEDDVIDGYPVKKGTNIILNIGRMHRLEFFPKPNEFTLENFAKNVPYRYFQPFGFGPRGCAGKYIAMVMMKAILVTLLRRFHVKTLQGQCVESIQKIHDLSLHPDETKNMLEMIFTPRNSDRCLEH

Take `CC1CCCC1`: the Potency result in assay [1], in [2], in assay [3], in assay [4], in assay [5] and in [6] was “inactive” throughout. For the same molecule, the Potency result in [7], in [8], in assay [9], in [10] and in [12] was “inactive” in each case. In addition, the Potency in assay [11] was 21.5 µM (active); in assay [13], 12.1 µM (active).

`C#CC1(O)CCCCC1`: the Potency entry in assay [1], in assay [2], in [3], in assay [4], in assay [5] and in assay [6] was “inactive” in each case. Besides, the Potency entry in assay [7], in assay [8], in [9], in assay [10], in assay [12] and in assay [14] was “inactive” throughout. Also, the Potency result in [15], in [13] and in assay [16] was “inactive” in each case.

Take `CNN`: the Potency entry in [1], in assay [2], in assay [3], in assay [4], in assay [5] and in assay [6] was “inactive” throughout. In addition, the Potency result in [7], in [8], in assay [9], in assay [11], in assay [12] and in [14] was “inactive” each time. Further, the Potency entry in assay [15] and in [16] was “inactive” in each case.

Turning to `CSC(C)(C)/C=N/O`, the Potency entry in [1], in assay [2], in [3], in assay [17], in [4] and in assay [18] was “inactive” each time. The Potency entry in assay [19], in assay [5], in [6], in assay [7], in assay [8] and in assay [9] was “inactive” throughout. The Potency result in [12] and in assay [13] was “inactive” each time.

Consider `N#CCCl`, for which the Potency entry in assay [1], in [2], in assay [3], in [17], in assay [4] and in assay [19] was “inactive” throughout. Moreover, the Potency result in assay [5], in assay [6], in assay [7], in assay [8], in assay [9] and in assay [10] was “inactive” throughout. Moreover, the Potency entry in assay [11], in assay [12], in assay [15] and in assay [13] was “inactive” throughout. The Potency in assay [20] was 28.4 µM (active).

Turning to `CC(C)C(Nc1ccc(C(F)(F)F)cc1Cl)C(=O)OC(C#N)c1cccc(Oc2ccccc2)c1` (configuration not stated), the Potency entry in assay [1], in [2], in assay [3], in [17], in assay [4] and in assay [20] was “inactive” throughout. For the same molecule, the Potency entry in assay [19], in assay [5], in [6], in assay [7], in [8] and in [9] was “inactive” in each case. Besides, the Potency entry in assay [12], in assay [15] and in [13] was “inactive” throughout.

Regarding `CCC[CH2][Sn]([CH2]CCC)([O]C(C)=O)[O]C(C)=O`, the Potency in assay [1] is 19.5 µM (active); in [2] it was 3.89 µM (active); in [17], 31.2 µM [inconclusive] (active); in assay [6], 15.5 µM (active); in [7], 13.8 µM (active). In addition, the Potency entry in [3], in [4], in assay [18] and in assay [8] was “inactive” in each case.

On to `COc1nc(C)nc(NC(=O)NS(=O)(=O)c2ccccc2Cl)n1`, for which the Potency entry in [1], in assay [2], in assay [3], in assay [17], in assay [4] and in assay [19] was “inactive” in each case. Besides, the Potency result in assay [5], in [6], in [7], in [8], in [9] and in assay [10] was “inactive” each time. Besides, the Potency entry in [11], in assay [12], in [14], in assay [15], in assay [13] and in assay [16] was “inactive” in each case.

Regarding `CN(C)C(=S)SSC(=S)N(C)C`, the Potency in [1] was 133 nM (active) and 9.55 µM (active) and 21.7 nM (active); in [2], 94.4 nM (active) and 269 nM (active) and 15.4 nM (active); in assay [6] it was 188 nM (active) and 47.9 nM (active) and 15.4 nM (active); in assay [7] it was 944 nM (active) and 75.9 nM (active) and 54.5 nM (active); in assay [9] it was “inactive and 154 nM (active)”; in assay [15], 60.3 µM (active) and 13.7 µM (active) and 18.8 µM (active). In addition, the Potency result in assay [3], in assay [17], in assay [4], in [18], in assay [5] and in assay [8] was “inactive” in each case. The Potency entry in assay [13] is “inactive”.

Take `O=[N+]([O-])c1ccccc1-c1ccccc1`: the Potency entry in assay [1], in assay [2], in [3], in assay [17], in assay [4] and in assay [18] was “inactive” in each case. For the same molecule, the Potency result in assay [19], in [5], in [6], in [7], in [8] and in assay [9] was “inactive” throughout. In addition, the Potency entry in assay [11], in assay [12], in [14], in assay [15] and in assay [13] was “inactive” in each case.

Take `CN(C)c1ccc(N)cc1`: the Potency in assay [1] was 59.6 µM (active); in assay [2] it was 47.4 µM (active); in assay [17] it was 60.2 µM [inconclusive] (active); in assay [20], 7.51 µM (active); in [7], 66.9 µM (active); in assay [8] it was 18.9 µM (active). For the same molecule, the Potency in [9] was 66.9 µM (active). In addition, the Potency result in assay [3], in [18], in assay [10], in assay [12], in [13] and in assay [16] was “inactive” throughout.

In the case of `N#Cc1sc2c(=O)c3ccccc3c(=O)c=2sc1C#N`, the Potency is 24.3 µM (active) in [1]; 24.3 µM (active) in [2]; 54.9 µM (active) in assay [4]; 27.3 µM (active) in assay [5]; 2.17 µM (active) in [6]; 4.33 µM (active) in assay [7]. Moreover, the Potency was 1.93 µM (active) in [8]; 6.86 µM (active) in [9]; 12.3 µM (active) in assay [11]; 19.5 µM (active) in assay [12]; 8.63 µM (active) in [15]; 1.95 µM (active) in [13]. The Potency entry in assay [3] and in assay [10] was “inactive” each time.

Regarding `CC(C)[C@@H](Nc1ccc(C(F)(F)F)cc1Cl)C(=O)OC(C#N)c1cccc(Oc2ccccc2)c1` (some centres not stated), the Potency entry in assay [1], in [2], in assay [3], in assay [17], in assay [4] and in assay [20] was “inactive” each time. Also, the Potency result in assay [19], in [5], in assay [6], in assay [7], in assay [8] and in [9] was “inactive” in each case. Moreover, the Potency result in [12], in [15] and in assay [13] was “inactive” each time.
